Screens: PubChem BioAssay, National Center for Advancing Translational Sciences (NCATS)
This is a sample that favours compounds with a hit; in the whole collection about 3.2% have one here.
CBFb RUNX1 block: blocks binding between human CBF-beta and RUNX1; Q01196+Q13951; AlphaScreen CBFb-His/RUNX1-biotin binding, biochemical; Potency, µM (doses to about 59.8 µM), for inactives: at the highest dose activity, negative = inhibition, usual class: inhibitors; 230,000 tested, under 10 active; AID 1477; note: % of control where 0% means no effect
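His-tagged CBF-beta and biotinylated RUNX1 (30 nM each) were premixed 20 min at room temperature, exposed to compound for 15 min, then given nickel-chelate and streptavidin AlphaScreen beads (50 ng each). After 90 min, AlphaScreen signal was read.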
Tau ThT inhib: blocks human tau fibril formation measured by thioflavin T; P10636; recombinant tau K18 P301L, heparin-induced fibrillization, ThT fluorescence; Potency, µM (top dose mostly 57.4 µM), for inactives: at the top dose activity, negative = inhibition, usual class: inhibitors; hit rate 2.1% among 270,000; note: potency is the fitted concentration of half-maximal effect; % is set by controls: 0 for no effect and ±100 for the full control effect; nearly all actives have a fitted effect of over 55% in size
Target sequence (P10636 561-689 P618L limits assumed): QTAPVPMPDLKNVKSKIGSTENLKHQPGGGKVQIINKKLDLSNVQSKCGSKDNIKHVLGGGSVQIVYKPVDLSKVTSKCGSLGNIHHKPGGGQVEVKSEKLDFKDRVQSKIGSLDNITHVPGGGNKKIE
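Heparin-induced (20 uM) aggregation of recombinant human K18 P301L tau, 15 uM unlabeled with 0.24 uM labeled, pH 7 acetate buffer, 6 hr at 37 C with compound. Fibrils quantified by 30 uM ThT fluorescence after 1 hr ambient incubation.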
LMNA splice mod: modulators of lamin A splicing; HeLa LMNA splicing GFP/RFP minigene ratio, 48 h; Potency, µM (series often up to 46.1 µM), without a hit: at the top dose ratio change, negative = inhibition, most hits filed as inhibitors; hit rate 0.01% among 200,000; AID 1487; active = well fitted inhibition curve with a large enough effect in the signal ratio, with a control signal flat, not every such curve was filed as active; inconclusive = small, poorly fitted or top-dose-only effect, or effect the other way, or a change in a side signal; the % refers to the signal ratio; note: potency is the fitted concentration of half-maximal effect; % is set by controls: 0 for no effect and ±100 for the full control effect
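Read-out is the ratio of GFP to DsRed2 object intensity, acquired by 488 nm laser-scanning cytometry on HeLa lamin A-EGFP minigene reporter cells. Compound incubation 48 hrs at 37 °C in Opti-MEM with 2% FBS; DMSO 0.5% final.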
KDM4E inh: blocks human JMJD2E demethylase activity. Potency, µM (series often up to 57.1 µM), for inactives: top-dose activity change, negative = inhibition, most hits filed as inhibitors. B2RXH2. JMJD2E catalytic domain, FDH-coupled NADH fluorescence (FDH is formaldehyde dehydrogenase). hit rate 1.6% among 230,000; active = well fitted inhibition curve with a large enough effect, not every such curve was filed as active; inconclusive = small, poorly fitted or top-dose-only effect, or another doubt; inactive = no such curve, though single readings can be large or run the other way;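 note: potency is the fitted concentration of half-maximal effect; 0% = wells with enzyme and -100% = buffer wells without enzyme; nearly all actives have a fitted effect of over 50% in size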
Target sequence (B2RXH2 1-337 limits assumed): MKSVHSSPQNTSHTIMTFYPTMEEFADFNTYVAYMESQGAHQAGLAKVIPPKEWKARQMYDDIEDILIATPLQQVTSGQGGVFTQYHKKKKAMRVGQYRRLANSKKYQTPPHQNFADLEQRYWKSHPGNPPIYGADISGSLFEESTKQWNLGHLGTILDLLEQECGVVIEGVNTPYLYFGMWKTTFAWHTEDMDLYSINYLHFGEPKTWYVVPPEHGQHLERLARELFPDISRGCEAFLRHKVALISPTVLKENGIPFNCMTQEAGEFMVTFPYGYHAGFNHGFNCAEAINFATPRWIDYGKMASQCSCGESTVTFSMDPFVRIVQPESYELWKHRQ
Tau FP inhib: inhibitors of human tau fibril formation; P10636; K18 P301L tau heparin fibrillization, Alexa594 FP, 6 h; Potency, µM (doses to about 57.7 µM), inactives show top-dose activity, negative = inhibition, hits mostly inhibitors; hit rate 0.39% among 280,000; AID 1468; note: potency is the fitted concentration of half-maximal effect; % is set by controls: 0 for no effect and ±100 for the full control effect; nearly all actives have a fitted effect of over 55% in size
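Quantitative HTS format: compounds meet 15 uM recombinant K18 P301L tau and Alexa 594-tau tracer in 100 mM sodium acetate pH 7; 20 uM heparin triggers fibrillization at 37 C over 6 hr; FP gives the signal.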
Tau fluor counter: counter-screen for tau fibril formation inhibitors; hit rate 0.93% among 280,000; AID 1463; Potency, µM (titrated, usually from 57.7 µM), without a hit: at the top dose activity change, negative = decrease; tau K18 P301L (four-repeat tau fragment) Alexa594 fluorescence, heparin fibrillization; note: potency is the fitted concentration of half-maximal effect; % is set by controls: 0 for no effect and ±100 for the full control effect; nearly all actives have a fitted effect of over 55% in size
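Human K18 P301L tau (15 uM unlabeled plus 0.24 uM Alexa 594-labeled, final) in 100 mM sodium acetate pH 7 was mixed with compound and 20 uM heparin and incubated 6 hr at 37 C.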
Active calls of the source: *; ? = inconclusive; . = not tested or not shown; ! = a repeat was not active; [ ] = another dose, or the depositor's remark. Unless noted, calls come from the whole dose curve; as a rule, active = well fitted curve in the direction sought with a large enough effect; inconclusive = small, poorly fitted or top-dose-only effect, or another doubt; inactive = no such curve, though single readings can be large; an effect the other way counts as inactive or inconclusive.

SMILES	CBFb RUNX1 block	Tau ThT inhib	LMNA splice mod	KDM4E inh	Tau FP inhib	Tau fluor counter
O=[N+]([O-])c1cc(Cl)c2cccnc2c1O	?	10µM*	?	13µM*	-3%	-9%
CCCCN1/C(=C/c2ccc3ccccc3[n+]2CC)Sc2ccccc21	-4%	14µM*	?	14µM*	-7%	-1%
[O-]/C(=C(\C(=S)Nc1ccc(SC(F)F)cc1)[n+]1cccc(CO)c1)c1ccc(Cl)s1	?	25µM*	.	-9%	-12%	?
COc1cc(/C=C2/S/C(=N/S(=O)(=O)c3ccccc3)NC2=O)c([N+](=O)[O-])cc1OC	-8%	16µM*	4%	4%	?	?
O=C(CSc1nnc(NC2CCCCC2)s1)Nc1ccc2c(c1)C(=O)c1ccccc1C2=O	-16%	?	?	-16%	?	8.9µM*[quencher]
CCCCCSc1nc2sc3c(c2c(=O)n1-c1ccccc1)CCN(C(C)=O)C3	.	?	.	.	?	-10%
CCOC(=O)N1CCN(c2ccc(O)cc2)CC1	-3%	?	13µM*	?	-3%	-16%
O=C(NCc1cccnc1)C(=O)NCC(c1cccnc1)N1CCN(c2ccccc2F)CC1 (stereo unspecified)	.	-11%	14%[46 µM]	.	-4%	-13%
COc1cc(-c2nnc(SCC(=O)NCc3ccccc3Cl)o2)cc(OC)c1OC	.	19%	.	.	-11%	2%
COc1ccc(Nc2nnc(SC(C(=O)Nc3ccc(OC)c(Cl)c3)c3ccccc3)s2)cc1 (stereo unspecified)	4%	-17%	?	-13%	18%	7.1µM*[quencher]
O=C1OC(NC(=O)c2ccccc2)C(n2cc(CO)nn2)=C1Cl (stereo unspecified)	-4%	7.1µM*	19%	-13%	?	-23%
CSc1ccc(CCNS(=O)(=O)c2cc(-c3cc(C)no3)ccc2C)cc1	.	3%	.	.	-11%	?
COc1ccc(Nc2c3c(nc4ccc(NC(=O)c5cc(Cl)ccc5OC)cc24)CCCC3)cc1OC	.	7.1µM*	.	.	-6%	?
O=C(CNC(=O)c1ccc2c(c1)OCCO2)N/N=C/c1ccc(O)cc1O	-28%	-9%	-10%	13µM*	-12%	-14%
COC(=O)C(CC(C)C)NC(=O)C(N)Cc1ccccc1 (stereo unspecified)	1%	3%	6%	8%	-5%	2%
COc1ccc(Cn2c(O)c(C=Nc3ccccc3)c3ccccc3c2=O)cc1	-2%	-3%	5%	?	?	?
CC1CCc2c(sc(Nc3nc4c(F)cccc4s3)c2C(N)=O)C1 (stereo unspecified)	-1%	?	?	?	7%	16µM*[quencher]
Oc1ccc(/C=N/n2c(-c3ccco3)csc2=Nc2cccnc2)c(O)c1	?	?	12%	-14%	-2%	?
O=C(Nc1cccc([N+](=O)[O-])c1)Nc1ccc2c(c1)OCCO2	-8%	?	?	-27%	5%	14µM*[quencher]
CC(=O)Nc1ccc(S(=O)(=O)Nc2ccc(N3CCOCC3)cc2)cc1	5%	-4%	-1%	4%	8%	1%
Cn1c(=O)c2c(nc(N/N=C/c3ccc(OC(=O)c4ccco4)cc3)n2Cc2ccccc2)n(C)c1=O	1%	?	?	?	10%	11µM*[quencher]
Cc1ccc(/C=[N+](\[O-])c2ccc(N(C)C)cc2)c2nsnc12	?	6.3µM*	?	14µM*	32µM*	?
COc1cccc(-c2nn(C)c3sc(C(=O)Nc4ccc5c(c4)OCCO5)cc23)c1	4%	-3%	?	0%	9%	0%
FC(F)(F)c1cc(NC(=S)NC23CC4CC(CC(C4)C2)C3)cc(C(F)(F)F)c1	-4%	4%	.	-3%	-9%	-17%
Cc1cccc(/C=C/C(=O)c2ccc(N3CCOCC3)cc2)c1	-6%	?	?	-11%	-1%	-14%
SMILES	CBFb RUNX1 block	Tau ThT inhib	LMNA splice mod	KDM4E inh	Tau FP inhib	Tau fluor counter
CN1CCc2c(n(CC(O)CNCc3ccccc3)c3ccccc23)C1=O (stereo unspecified)	6%	-1%	.	16%	0%	2%
CCc1nnc(NC(=O)CSCc2cc(=O)c3ccc(C)cc3[nH]2)s1	.	-9%	?	.	4%	1%
COc1ccc(O)c(/C=N/NC(=O)CSc2nnc(C)n2-c2ccccc2)c1	-2%	-9%	?	22µM*	8%	-7%
CCOc1ccc(NC(=O)CC2Nc3cccc4cccc(c34)NC2=O)cc1 (stereo unspecified)	.	14µM*	.	.	4%	16µM*[quencher]
C=CC1=C(C)/C(=C/c2[nH]c(Cc3[nH]c(/C=C4\NC(=O)C(C)=C4C=C)c(C)c3CCC(=O)O)c(CCC(=O)O)c2C)NC1=O	.	10µM*	?	?	?	?
CCS(=O)(=O)N1CCc2cc(C(=O)Nc3ccc(C)c(Cl)c3)ccc21	.	-15%	.	.	10%	-10%
Cc1cc(C)c(NC(=O)Cn2c(=O)n(CCC(=O)NCc3ccccc3Cl)c(=O)c3sccc32)c(C)c1	.	7%	.	.	?	6%
O=C(O)COc1ccc(/C=C/c2ccc3cccc([N+](=O)[O-])c3n2)cc1	-1%	7.9µM*	2%	-7%	10%	-16%
CCn1c2ccccc2c2cc(NC(=O)COC(=O)c3cccc(S(=O)(=O)NC)c3)ccc21	3%	?	-20%	-12%	1%	10µM*[quencher]
O=C(O)CCC1CCCC1	1%	.	.	.	.	.
CCOC(=O)c1ccc(NC(=S)NCCc2ccccc2F)cc1	11%	-24%	?	-28%	28µM*	20µM*[quencher]
NC(=O)C1(N2CCCCC2)CCN(C(=S)NCCc2ccccc2)CC1	-2%	0%	.	1%	5%	-4%
Cc1ccc2occ(CC(=O)Nc3ccc(S(=O)(=O)N4CCC(C)CC4)cc3)c2c1	.	5%	.	.	8.9µM*	?
O=C(N/C=C/c1ccccc1)Nc1ccc(Cl)cc1	10%	?	?	?	?	5µM*[quencher]
COc1ccc(Cl)cc1C1CC(=O)Nc2cc3c(cc21)OCCO3 (stereo unspecified)	.	-11%	.	.	3%	-18%
CCN(CC)S(=O)(=O)c1ccc(N2CCOCC2)c(NC(=O)c2cc(-c3ccccn3)nc3ccccc23)c1	-6%	4%	.	13µM*	1%	-29%
O=C(C1=C(c2ccccc2)C(=O)c2ccccc2C1=O)c1ccccc1	8%	-1%	?	-3%	5%	0%
CC(=O)OCC(=O)Nc1ccc(N=Nc2ccccc2)cc1	-23%	8.9µM*	?	-7%	3%	-22%
N#Cc1cccc(-c2nc3cnc(N4CCOCC4)nc3n(C[C@H]3CCCO3)c2=O)c1	.	.	-5%	.	.	.
